The values that follow come from PubChem BioAssay (NCATS).

Records with an inconclusive call do not appear. Where a call stands in place of a potency, no number is given. Calls of active or inactive are those of the source. The call rests on the fitted dose curve; in most records, active means well fitted inhibition curve with a large enough effect; inconclusive means small, poorly fitted or top-dose-only effect; inactive means flat fitted curve, though single readings scatter.
Potency means the concentration at half of the fitted maximal effect.

For the assay, the system named is DFO2036. The assay is described as follows: qHTS profiling for inhibitors of Plasmodium falciparum proliferation (AID 504749). Further: nearly all actives have a fitted effect of over 60% in size. The note with it: P. falciparum in erythrocytes, SYBR Green DNA, 72 h; series mostly up to 28.7 µM. The source says: NIH National Institute of Allergy and Infectious Diseases [NIAID] NIH Chemical Genomics Center [NCGC] MLPCN Grant: None Assay Provider: Xinzhuan Su, NIAID NCGC Assay Overview: Plasmodium falciparum is a virulent malarial parasite that kills 1-2 million people worldwide each year. Transmitted by mosquitoes, the sporozoite form of the parasite enters the blood stream to infect hepatocytes, where they become merozoites that infect red blood cells (erythrocytes). Within erythrocytes, merozoites begin a […] cycle of growth and division, after which the parasite is released to infect new red blood cells. Gametocytes, which form within erythrocytes as well, circulate in the bloodstream and are ingested by the mosquito, thereby completing the life cycle. To profile malarial isolates for differential chemical responses and to identify inhibitors of malarial growth, an assay that measures P. falciparum growth and replication within erythrocytes was employed. This assay uses a DNA binding fluorescent dye (SYBR Green) to detect parasite DNA following cell lysis. Because mature erythrocytes lack DNA, only Plasmodium-derived DNA is detected.
NCGC Assay Protocol Summary: The SYBR Green viability assay was adapted from a method described previously (Plouffe et al., 2008). For screening 3 ul culture medium was dispensed into 1536 well black clear bottom plates (Aurora Biotechnologies) using a Multidrop Combi (Thermo Fisher Scientific Inc.), 23 nL compounds in DMSO were added by a pin tool (Kalypsys), and 5 ul of erythrocytes infected with P. falciparum (0.3% parasitemia, 2.5% hematocrit final concentration) were added. The plates were incubated at 37 C in a humidified incubator in 5% CO2 for 72 h, and 2 ul lysis buffer (20 mM Tris HCl, 10 mM EDTA, 0.16% saponin, 1.6% triton X, 10X SYBR Green I supplied as 10,000X […] by Invitrogen) was added to each well. The plates were mixed for 25 sec with gentle shaking and incubated overnight at room temperature in the dark. The following morning, fluorescence intensity at 485(14) nm excitation and 535(25) nm emission wavelengths was measured on an EnVision (Perkin Elmer) plate reader. Plate reads were normalized relative to the control inhibitor (0.29 uM artemisinin) and vehicle (DMSO) wells present on each plate and then corrected by an algorithm using vehicle-only control plates at the beginning and end of the compound plate stack.
(In general: Quantitative high-throughput screening tests each substance at several concentrations.)
Consider `N[C@H]1C[C@H]1c1ccccc1`, for which the Potency result was “inactive”.
Then `CO[C@@H](COC(N)=O)C1=C(N2CC2)C(=O)C(C)=C(N2CC2)C1=O`, with 0.794 µM (active); and `C[C@]12CC[C@H]3[C@@H](CCC4=CC(=O)CC[C@@]43C)[C@@H]1CC[C@@H]2O`, with “inactive”.
As to `C[C@]12CC[C@H](O)C[C@H]1CCC1C2CC[C@]2(C)[C@@H](c3ccc(=O)oc3)C[C@H]3O[C@]132` (stereo not given in full), the Potency entry was “inactive”.
The same measure for `CNc1ccc(C(=O)CC(O)CCC(C)C2OC(=O)CC(O)CC(=O)CC(O)CC(O)CC(O)CC(O)CC3(O)CC(O)C(C(=O)OC)C(CC(O[C@@H]4OC(C)C(O)C(N)C4O)/C=C/C=C/C=C/C=C/C=C/C=C/C=C/C2C)O3)cc1` (stereo not given in full): “inactive”; for `Clc1ccc([C@@H](OCCN2CCCCC2)c2ccccc2)cc1`: “inactive”.
Then `C[C@]12CC[C@H](OS(=O)(=O)O)CC1=CCC1C2CC[C@]2(C)C(=O)CC[C@@H]12` (stereo not given in full), with “inactive”; and `CNC[C@H](O)c1ccc(O)cc1`, with “inactive”.
The same measure for `C[N+]1(C)[C@@H]2CC[C@H]1CC(OC(=O)[C@@H](CO)c1ccccc1)C2` (stereo not given in full): “inactive”; for `Oc1ccc2c3c1O[C@H]1[C@@H](O)CC[C@@]4(O)C(C2)N(CC2CCC2)CCC314` (stereo not given in full): “inactive”.
As for `CC(C)N(CC[C@@](C(N)=O)(c1ccccc1)c1ccccn1)C(C)C`, the Potency entry was “inactive”.
The same measure for `C[C@H](NC(C)(C)C)C(=O)c1cccc(Cl)c1`: “inactive”.
The same measure for `CNC(C)[C@@H](O)c1ccc(O)cc1` (stereo not given in full): “inactive”; for `COc1cc2c(cc1OC)[C@@]13CCN4CC5=CCOC6CC(=O)N2C1[C@H]6[C@@H]5C[C@@H]43` (stereo not given in full): “inactive”; for `CNC(C)[C@@H](O)c1ccccc1` (stereo not given in full): “inactive”.
The same measure for `C#CCN(C)[C@@H](C)Cc1ccccc1`: “inactive”.
On to `CCN[C@]1(c2cccs2)CCCCC1=O`, for which the Potency entry is “inactive”.
Then `CC(C)c1c(CN(C)[C@@H](C)Cc2ccccc2)n(C)n(-c2ccccc2)c1=O`, with “inactive”; and `C=CC1CN2CCC1CC2C(OC(=O)OCC)c1ccnc2ccc(OC)cc12` (stereo not given), with 6.31 µM (active).
The same measure for `CC([C@H](O)c1ccccc1)N(C)C` (stereo not given in full): “inactive”; for `CCCC[N+]1(C)C2CC(OC(=O)C(CO)c3ccccc3)CC1C1OC12` (stereo not given): “inactive”.
As to `CC(=O)O[C@H]1CC[C@@]2(C)C(=CC[C@@H]3[C@H]2CC[C@]2(C)C(=O)CC[C@H]32)C1`, the Potency entry was “inactive”.
Turning to `CCNC[C@H](O)c1cccc(O)c1`, the Potency entry is “inactive”.
Then `CN[C@@H](C)[C@H]1CC[C@@H](N)[C@@H](O[C@@H]2[C@@H](O)[C@@H](O[C@H]3OC[C@@](C)(O)[C@@H](NC)[C@@H]3O)[C@H](N)C[C@@H]2N)O1` (tested in a mixture with another compound), with “inactive”; and `C[C@@]12CC[C@H]3[C@@H](CC[C@@H]4C[C@H]5S[C@H]5C[C@]43C)[C@H]1CC[C@H]2O`, with “inactive”; and `COc1cc(N)c(Cl)cc1C(=O)N[C@@H]1CN2CCC1CC2`, with “inactive”.
The same measure for `C[C@H](N)[C@@H](O)c1ccccc1`: “inactive”; for `C[C@@]12CCC(=O)C=C1C=C[C@H]1[C@H]3CC[C@](O)(CCC(=O)O)[C@]3(C)CC[C@@H]12`: “inactive”.
The same measure for `C[N+]1([O-])[C@@H]2CC[C@H]1CC(OC(=O)[C@@H](CO)c1ccccc1)C2` (stereo not given in full): “inactive”; for `NCC[C@H](O)C(=O)N[C@H]1C[C@@H](N)[C@@H](O[C@H]2O[C@@H](CN)[C@@H](O)[C@@H](O)[C@@H]2N)[C@@H](O[C@H]2O[C@@H](CO)[C@@H](O)[C@@H]2O)[C@@H]1O`: “inactive”; for `CN(C)C(=O)Oc1cc(OC(=O)N(C)C)cc([C@@H](O)CNC(C)(C)C)c1`: “inactive”.
Turning to `O=c1ccc2cc(O[C@H]3O[C@@H](CO)[C@@H](O)[C@@H](O)[C@@H]3O)c(O)cc2o1`, the Potency result is “inactive”.
With `CC[C@@]1(c2ccc(N)cc2)CCC(=O)NC1=O`, the Potency result is “inactive”.
On to `CC(C)(O)C1C2OC(=O)C1[C@]1(O)C[C@H]3O[C@]34C(=O)O[C@H]2[C@]14C` (stereo not given in full) (tested in a mixture with another compound), for which the Potency result was “inactive”.
The same measure for `CC(=O)OCC(=O)[C@@H]1CC[C@H]2[C@H]3CC[C@H]4C[C@@H](O)CC[C@]4(C)[C@@H]3C(=O)C[C@@]12C`: “inactive”; for `CC[C@@H]1[C@@H]2C[C@H]3[C@H]4N(C)c5ccccc5[C@@]45C[C@@H]([C@@H]2[C@@H]5O)N3[C@H]1O`: “inactive”; for `CCC(C)C1O[C@]2(C=CC1C)CC1CC(C/C=C(\C)[C@H](OC3CC(OC)C(O[C@H]4CC(OC)[C@@H](O)C(C)O4)C(C)O3)[C@@H](C)/C=C/C=C3\COC4C(O)C(C)=C[C@H](C(=O)O1)[C@@]34O)O2` (stereo not given in full): 11.2 µM (active).
Then `CC(=O)OC1C[C@H](O[C@@H]2C(O)C[C@H](O[C@@H]3C(O)C[C@@H](OC4CC[C@]5(C)C(CCC6C5CC(O)[C@@]5(C)C(C7=CC(=O)OC7)CC[C@@]65O)C4)OC3C)OC2C)O[C@H](C)[C@H]1O[C@H]1OC(CO)C(O)C(O)C1O` (stereo not given in full), with “inactive”; and `ClC1=C(Cl)C2(Cl)C3C4CC(C5OC45)C3C1(Cl)C2(Cl)Cl` (stereo not given), with “inactive”; and `CN(C)[C@@H]1C(=O)C(C(N)=O)=C(O)[C@]2(O)C(=O)C3=C(O)c4c(O)ccc(Cl)c4[C@](C)(O)[C@H]3C[C@@H]12`, with “inactive”.
